The values that follow come from ChEMBL document CHEMBL1961873, “Compounds: GSK PKIS; Assays: Nanosyn kinase panel” (2012).

Broadly, the inhibition is the relative decrease from the control value, in per cent.

The target of assay [1] is Calcium/calmodulin-dependent protein kinase type II subunit alpha (Homo sapiens) (UniProt Q9UQM7). The settings on record: at 1 µM.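 Note: reported value is a mean percent inhibition of CAMK2A.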
Assay [2] has as its target Calcium/calmodulin-dependent protein kinase type II subunit delta (Homo sapiens) (UniProt Q13557). The following applies: at 0.1 µM.
The target is the same in assay [3]. The settings on record: at 1 µM.
The target of assay [4] is T1, Calcium/calmodulin-dependent protein kinase type IV (Homo sapiens) (UniProt Q16566).
T1 sequence (whole entry): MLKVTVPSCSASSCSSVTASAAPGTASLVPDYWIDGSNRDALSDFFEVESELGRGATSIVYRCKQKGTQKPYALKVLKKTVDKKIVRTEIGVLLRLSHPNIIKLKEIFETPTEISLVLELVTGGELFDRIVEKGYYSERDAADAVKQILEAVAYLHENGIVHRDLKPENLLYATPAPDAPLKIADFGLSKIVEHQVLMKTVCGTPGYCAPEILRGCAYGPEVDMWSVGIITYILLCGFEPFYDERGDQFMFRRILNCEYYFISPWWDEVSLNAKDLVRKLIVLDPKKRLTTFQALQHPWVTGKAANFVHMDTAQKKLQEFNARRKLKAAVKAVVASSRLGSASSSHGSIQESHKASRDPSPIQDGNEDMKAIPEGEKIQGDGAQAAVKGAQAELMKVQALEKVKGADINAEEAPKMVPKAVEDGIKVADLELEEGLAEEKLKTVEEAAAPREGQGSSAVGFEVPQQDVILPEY
The following applies: at 0.1 µM.

Assay [5] concerns the target T1, Calcium/calmodulin-dependent protein kinase type IV (Homo sapiens). The settings on record: at 1 µM.
For assay [6], the target named is T2, Serine/threonine-protein kinase Chk1 (Homo sapiens) (UniProt O14757).
T2 sequence (whole entry): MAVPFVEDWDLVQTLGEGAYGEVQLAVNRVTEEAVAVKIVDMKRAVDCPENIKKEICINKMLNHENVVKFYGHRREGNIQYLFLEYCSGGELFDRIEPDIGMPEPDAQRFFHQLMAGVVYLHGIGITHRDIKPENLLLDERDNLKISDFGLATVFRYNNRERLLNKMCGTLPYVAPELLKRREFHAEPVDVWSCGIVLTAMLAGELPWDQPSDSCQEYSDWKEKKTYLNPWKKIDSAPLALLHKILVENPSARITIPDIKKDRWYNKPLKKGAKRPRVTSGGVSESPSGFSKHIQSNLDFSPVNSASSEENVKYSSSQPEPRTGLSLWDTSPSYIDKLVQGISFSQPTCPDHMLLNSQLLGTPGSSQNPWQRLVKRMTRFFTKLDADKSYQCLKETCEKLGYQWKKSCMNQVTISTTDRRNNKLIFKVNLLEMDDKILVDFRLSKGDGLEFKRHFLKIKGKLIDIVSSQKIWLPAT
The settings on record: at 0.1 µM.

Assay [7] addresses T2, Serine/threonine-protein kinase Chk1 (Homo sapiens). The following applies: at 1 µM.
Assay [8] deals with Serine/threonine-protein kinase Chk2 (Homo sapiens) (UniProt O96017). The settings on record: at 0.1 µM.
For assay [9] the target is unchanged. The settings on record: at 1 µM.
Assay [10] addresses Death-associated protein kinase 1 (Homo sapiens) (UniProt P53355). The settings on record: at 0.1 µM.

Calcium/calmodulin-dependent protein kinase type II subunit delta (Homo sapiens), sequence (Q13557 whole entry): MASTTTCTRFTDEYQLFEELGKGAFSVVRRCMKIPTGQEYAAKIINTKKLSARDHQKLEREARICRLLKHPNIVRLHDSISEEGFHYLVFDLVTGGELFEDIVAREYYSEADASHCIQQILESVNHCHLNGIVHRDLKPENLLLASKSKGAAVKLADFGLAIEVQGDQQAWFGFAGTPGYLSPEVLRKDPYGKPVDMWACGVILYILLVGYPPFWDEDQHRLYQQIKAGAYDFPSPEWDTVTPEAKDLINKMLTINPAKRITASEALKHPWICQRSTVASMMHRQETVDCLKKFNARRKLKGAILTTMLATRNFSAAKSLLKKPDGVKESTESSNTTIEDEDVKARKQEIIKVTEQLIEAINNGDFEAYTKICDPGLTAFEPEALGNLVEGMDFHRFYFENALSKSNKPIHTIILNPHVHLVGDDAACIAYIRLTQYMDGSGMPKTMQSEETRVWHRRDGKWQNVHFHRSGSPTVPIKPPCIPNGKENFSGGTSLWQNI
Serine/threonine-protein kinase Chk2 (Homo sapiens), sequence (O96017 whole entry): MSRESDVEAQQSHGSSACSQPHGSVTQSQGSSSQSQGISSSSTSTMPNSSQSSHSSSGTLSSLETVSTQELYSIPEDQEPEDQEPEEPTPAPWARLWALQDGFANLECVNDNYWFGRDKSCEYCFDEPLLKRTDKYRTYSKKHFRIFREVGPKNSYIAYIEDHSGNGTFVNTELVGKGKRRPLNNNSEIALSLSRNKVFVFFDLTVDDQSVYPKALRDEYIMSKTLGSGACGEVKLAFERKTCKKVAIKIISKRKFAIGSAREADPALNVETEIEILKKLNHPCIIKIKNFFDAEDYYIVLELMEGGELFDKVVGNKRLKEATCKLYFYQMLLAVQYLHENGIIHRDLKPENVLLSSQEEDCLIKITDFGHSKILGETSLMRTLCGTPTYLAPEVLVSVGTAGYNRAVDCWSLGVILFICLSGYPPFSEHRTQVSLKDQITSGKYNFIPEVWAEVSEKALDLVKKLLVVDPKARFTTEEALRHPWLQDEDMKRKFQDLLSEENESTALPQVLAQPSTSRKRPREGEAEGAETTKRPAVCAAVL
Death-associated protein kinase 1 (Homo sapiens), sequence (P53355 whole entry, looked up): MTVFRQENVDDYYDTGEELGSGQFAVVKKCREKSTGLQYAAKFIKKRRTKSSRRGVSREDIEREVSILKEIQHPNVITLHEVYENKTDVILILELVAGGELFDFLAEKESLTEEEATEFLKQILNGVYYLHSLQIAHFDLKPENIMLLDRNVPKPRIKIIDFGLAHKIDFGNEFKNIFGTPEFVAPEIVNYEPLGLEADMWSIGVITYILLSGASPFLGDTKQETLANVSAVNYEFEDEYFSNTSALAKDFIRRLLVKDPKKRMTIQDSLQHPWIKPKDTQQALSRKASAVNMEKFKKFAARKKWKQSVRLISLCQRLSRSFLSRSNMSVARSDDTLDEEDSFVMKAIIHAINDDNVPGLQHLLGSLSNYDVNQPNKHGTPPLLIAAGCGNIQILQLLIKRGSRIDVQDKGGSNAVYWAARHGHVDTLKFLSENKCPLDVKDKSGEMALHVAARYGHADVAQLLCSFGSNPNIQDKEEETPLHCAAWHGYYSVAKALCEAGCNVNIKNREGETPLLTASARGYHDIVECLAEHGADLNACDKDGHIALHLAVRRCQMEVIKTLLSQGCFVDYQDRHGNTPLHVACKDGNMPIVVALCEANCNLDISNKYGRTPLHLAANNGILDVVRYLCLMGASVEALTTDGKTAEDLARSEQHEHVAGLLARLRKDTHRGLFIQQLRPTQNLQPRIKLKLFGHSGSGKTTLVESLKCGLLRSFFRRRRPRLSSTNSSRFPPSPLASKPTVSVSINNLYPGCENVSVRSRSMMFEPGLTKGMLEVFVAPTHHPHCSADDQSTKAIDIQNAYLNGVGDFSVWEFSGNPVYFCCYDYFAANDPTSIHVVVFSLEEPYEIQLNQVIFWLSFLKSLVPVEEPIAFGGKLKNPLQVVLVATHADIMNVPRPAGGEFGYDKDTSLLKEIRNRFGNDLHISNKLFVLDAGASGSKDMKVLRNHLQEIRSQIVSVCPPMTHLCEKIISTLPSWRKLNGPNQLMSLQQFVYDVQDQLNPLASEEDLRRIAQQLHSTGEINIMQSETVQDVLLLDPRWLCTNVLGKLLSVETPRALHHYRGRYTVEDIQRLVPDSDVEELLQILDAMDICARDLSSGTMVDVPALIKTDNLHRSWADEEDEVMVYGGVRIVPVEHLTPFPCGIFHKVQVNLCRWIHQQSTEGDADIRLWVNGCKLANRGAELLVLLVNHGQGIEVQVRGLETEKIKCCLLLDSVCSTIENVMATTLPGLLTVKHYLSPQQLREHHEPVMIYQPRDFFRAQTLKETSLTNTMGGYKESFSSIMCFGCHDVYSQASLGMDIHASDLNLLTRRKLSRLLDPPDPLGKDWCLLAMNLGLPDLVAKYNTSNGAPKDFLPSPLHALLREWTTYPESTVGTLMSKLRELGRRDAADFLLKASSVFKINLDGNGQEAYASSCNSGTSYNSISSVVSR
Calcium/calmodulin-dependent protein kinase type II subunit alpha (Homo sapiens), sequence (Q9UQM7 whole entry): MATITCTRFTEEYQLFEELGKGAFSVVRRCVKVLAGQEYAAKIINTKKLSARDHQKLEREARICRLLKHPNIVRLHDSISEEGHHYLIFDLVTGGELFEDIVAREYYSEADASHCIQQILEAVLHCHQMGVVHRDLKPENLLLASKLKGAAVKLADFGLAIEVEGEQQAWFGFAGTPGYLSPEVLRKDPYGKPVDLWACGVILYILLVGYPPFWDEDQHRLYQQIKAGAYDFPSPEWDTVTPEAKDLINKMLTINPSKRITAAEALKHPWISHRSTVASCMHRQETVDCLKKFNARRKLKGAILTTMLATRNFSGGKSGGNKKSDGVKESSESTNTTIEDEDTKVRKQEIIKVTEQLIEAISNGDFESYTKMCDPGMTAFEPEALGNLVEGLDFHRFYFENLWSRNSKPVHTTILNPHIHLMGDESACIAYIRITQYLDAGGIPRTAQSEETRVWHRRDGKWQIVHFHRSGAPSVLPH

As to `CN(C)CCCn1c(-c2nonc2N)nc2cnccc21`, the inhibition was 3.18% in assay [1]; 3.33% in assay [2]; 4.12% in assay [3]; -0.84% in assay [4]; 15.5% in assay [5]; 5.63% in [6]. Moreover, the inhibition in assay [7] was 4.94%; in assay [8], 2.39%; in assay [9] it was 3.79%; in assay [10], 4.9%.

Consider `COc1ccc(-c2nn3ncccc3c2-c2ccnc(Nc3cccc(C(F)(F)F)c3)n2)cc1`, for which the inhibition is -0.66% in assay [1]; 1.66% in assay [2]; 0.95% in assay [3]; 1.07% in assay [4]; -0.19% in assay [5]; 1.85% in assay [6]. Further, the inhibition in [7] was -3.09%; in [8], 2.01%; in assay [9], 1.61%; in assay [10], 4.24%.

Consider `O=C(Nc1ccc(Oc2ccc3[nH]c(NC(=O)c4ccco4)nc3c2)cc1)Nc1cc(C(F)(F)F)ccc1F`, for which the inhibition in assay [1] was 2.09%; in assay [2], 1.58%; in [3], 4.15%; in assay [4] it was 2.98%; in assay [5], 4.62%; in [6], -0.34%. Moreover, the inhibition in assay [7] was -0.68%; in assay [8], 0.12%; in assay [9] it was 4.39%; in assay [10], -1.4%.

For the compound `NS(=O)(=O)c1ccc(Nc2cc(-c3cccc(O)c3)n[nH]2)cc1`, the inhibition in assay [1] was 5.49%; in assay [2], 5.13%; in assay [3] it was 6.02%; in [4], 0.32%; in [5], -1.03%; in assay [6] it was 5.99%. Also, the inhibition in [7] was 8.68%; in assay [8], 3.04%; in [9] it was 6.54%; in [10], 7.24%.

In the case of `COc1cc2ncn(-c3cc(OCc4ccccc4S(C)(=O)=O)c(C#N)s3)c2cc1OC`, the inhibition in assay [1] was 29.9%; in [2], 18.3%; in assay [3] it was 62.8%; in assay [4] it was 1.21%; in [5], 1.69%; in [6], 5.49%. The inhibition came to 23.3% in assay [7], 10% in [8], 43% in [9] and 3.5% in assay [10].

In the case of `Oc1cccc(-c2nc(-c3ccccc3)[nH]c2-c2ccncc2)c1`, the inhibition in [1] was 3.17%; in [2], 3.67%; in assay [3], 3.45%; in [4], 2.26%; in assay [5], 0.29%; in [6] it was 7.47%. Also, the inhibition in assay [7] was 6.28%; in assay [8] it was 0.91%; in assay [9] it was 1.68%; in [10] it was 5.76%.

As to `CS(=O)(=O)Nc1cccc(-c2ccc3c(NC(=O)C4CC4)n[nH]c3c2)c1`, the inhibition in assay [1] was 2.85%; in [2], 3.31%; in assay [3], 3%; in [4], 1.21%; in assay [5], 0.65%; in assay [6] it was 1.78%. Besides, the inhibition stood at 1.91% in assay [7], 0.51% in [8], 0.84% in assay [9] and 1.43% in [10].

For the compound `COc1cccc(-n2ncc3c(N/N=C/c4ccc(S(C)(=O)=O)cc4)ncnc32)c1`, the inhibition in assay [1] was 1.01%; in [2] it was 1.8%; in assay [3] it was 4.11%; in assay [4], 2.57%; in assay [5] it was 0.23%; in [6], 0.1%. The inhibition is -1.03% in assay [7], -0.14% in assay [8], 0.05% in assay [9] and -1.65% in assay [10].

In the case of `CN1CCN(C(=O)c2ccc(NC(=O)Nc3ccc(N(C)c4ccnc(Nc5ccc(CS(C)(=O)=O)cc5)n4)cc3)cc2)CC1`, the inhibition in assay [1] was 3.13%; in assay [2] it was 1.38%; in assay [3], 3.39%; in assay [4] it was 1.22%; in [5] it was 1.48%; in assay [6], 1.47%. Besides, the inhibition in assay [7] came out at 2.64%; in [8], 5.54%; in assay [9], 39.4%; in assay [10] it was 2.86%.

Take `NS(=O)(=O)c1cccc(-c2cc3ccncc3cc2OCc2ccccc2)c1`: the inhibition in [1] was 4.81%; in assay [2], 4.83%; in assay [3], 5.07%; in assay [4], 0.13%; in [5], -0.46%; in [6] it was 5.29%. Moreover, the inhibition in assay [7] turned out to be 6.26%; in [8], 3.17%; in assay [9], 5.38%; in assay [10], 6.37%.

`NC(=O)c1cccc(Nc2nccc(Nc3cccc(F)c3)n2)c1`: the inhibition in assay [1] came out at 0.53%; in assay [2], 0.45%; in assay [3], 2.08%; in assay [4] it was 1.09%; in assay [5], 1.02%; in assay [6], 0.04%. The inhibition in assay [7] was 1.52%; in assay [8], -0.9%; in assay [9] it was 2.39%; in [10] it was 0.65%.

Take `Nc1nccc(C#Cc2cncnc2Nc2ccc(OCc3cccc(F)c3)c(Cl)c2)n1`: the inhibition in [1] was 5.08%; in assay [2], 8.4%; in [3], 8.79%; in [4], -0.4%; in [5], 0.61%; in assay [6], 1.22%. The inhibition was determined as 7.61% in assay [7], 2.66% in [8], 5.77% in [9] and 3.9% in assay [10].

On to `Cc1ccc2c(c1)/C(=N/Nc1ccc(S(N)(=O)=O)cc1)C(=O)N2`, for which the inhibition in [1] was determined as 2.25%; in assay [2], 1.2%; in assay [3], 3.28%; in assay [4], 1.05%; in [5], 2.05%; in assay [6], 0.25%. Also, the inhibition in [7] is 3.5%; in assay [8], 0.04%; in assay [9], 0.67%; in assay [10], 0.46%.

With `NS(=O)(=O)c1cccc(Nc2cc(-c3ccc(F)cc3)n[nH]2)c1`, the inhibition in assay [1] was 3.11%; in assay [2], 2.57%; in assay [3] it was 7.84%; in assay [4], -1.7%; in assay [5], -3.94%; in assay [6], -1.71%. The inhibition in assay [7] was 17.6%; in [8], 8.44%; in assay [9], 11.9%; in [10], 10.4%.

Take `CN(C)C(=O)O[C@H]1CN[C@H](C#Cc2cc3ncnc(Nc4ccc(OCc5cccc(F)c5)c(Cl)c4)c3s2)C1`: the inhibition in assay [1] is 1.77%; in assay [2] it was 2.42%; in [3] it was 2.41%; in assay [4], 1.15%; in [5] it was 0.23%; in assay [6], 0.86%. Also, the inhibition in [7] came out at 2.73%; in assay [8], 1.56%; in [9] it was 3.31%; in assay [10], 1.79%.

As for `Nc1nccc(-c2c(-c3ccc(F)cc3)nn3cc(C(F)(F)F)ccc23)n1`, the inhibition in assay [1] is -1.99%; in assay [2], 0.49%; in assay [3] it was -0.48%; in [4], -0.17%; in assay [5] it was -1%; in assay [6], -1.52%. Moreover, the inhibition in assay [7] is -2.44%; in assay [8], 0.02%; in assay [9], -0.27%; in assay [10] it was 2.24%.

`NS(=O)(=O)c1ccc(NC=C2C(=O)Nc3ccc4ncsc4c32)cc1`: the inhibition in assay [1] amounted to 13.7%; in assay [2], 7.83%; in [3] it was 30.6%; in [4] it was 0.83%; in assay [5], 6.33%; in assay [6] it was 14.5%. Besides, the inhibition came to 48% in [7], 7.15% in [8], 33.2% in [9] and 4.96% in assay [10].
